PRC2 inh – blocks human EZH2/PRC2 H3K27 methylation | Q15910 | DELFIA TRF, 1 h | AID 651548 | inhibition, % at 12.5 µM | hit rate 0.35% among 57,000;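 active = mean inhibition of replicates at least 50% and every single replicate also reaching 50%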;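 also: dimethyl H3K27 on biotinylated H3 21-44 peptide detected by antibody; plate controls were median neutral control wells for no effect and median positive control wells for full effect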
Target sequence (Q15910 whole entry, looked up): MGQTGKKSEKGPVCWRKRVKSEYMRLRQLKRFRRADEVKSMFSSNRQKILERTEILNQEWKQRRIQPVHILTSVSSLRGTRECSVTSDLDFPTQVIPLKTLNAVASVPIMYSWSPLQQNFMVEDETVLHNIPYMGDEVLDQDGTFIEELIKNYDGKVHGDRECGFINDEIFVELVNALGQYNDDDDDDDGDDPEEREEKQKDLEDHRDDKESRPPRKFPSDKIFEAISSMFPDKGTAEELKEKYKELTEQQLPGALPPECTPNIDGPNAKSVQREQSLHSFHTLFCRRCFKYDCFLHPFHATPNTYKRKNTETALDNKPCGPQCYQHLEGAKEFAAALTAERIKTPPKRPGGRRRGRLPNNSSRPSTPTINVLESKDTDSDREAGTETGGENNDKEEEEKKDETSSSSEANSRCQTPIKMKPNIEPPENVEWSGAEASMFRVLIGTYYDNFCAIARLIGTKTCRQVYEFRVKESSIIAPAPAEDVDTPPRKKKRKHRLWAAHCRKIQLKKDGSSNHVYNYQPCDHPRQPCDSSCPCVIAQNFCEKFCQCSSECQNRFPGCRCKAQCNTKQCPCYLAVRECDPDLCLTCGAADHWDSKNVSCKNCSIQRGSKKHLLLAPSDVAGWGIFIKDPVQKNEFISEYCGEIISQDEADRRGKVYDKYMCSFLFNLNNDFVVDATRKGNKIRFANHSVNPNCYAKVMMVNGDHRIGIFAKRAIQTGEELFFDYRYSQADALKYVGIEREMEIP
Numbers without * were called inactive. This is one part of a sample in which hits are shown more often than they occur.

SMILES	PRC2 inh
Cc1ccc(S(=O)(=O)N(C(=O)C2CCCCC2)c2ccc3oc(=O)sc3c2)c(C)c1	53.6*
CC(=O)CCC1C2C(O)C(C(C)C)C(OC(=O)/C=C/c3ccccc3)CC12C (configuration not stated)	-25.7
O=C(CSc1n[nH]c(-c2ccc(Cl)cc2Cl)n1)Nc1ccc(I)cc1	58.4*
COc1cccc(NC(=O)N[C@@H]2CC[C@@H](CC(=O)N3CCCCC3)O[C@H]2CO)c1	-5.4
CCCC(=O)Nc1ccc2c(c1)OC[C@H](C)N(CC1CCCC1)C[C@@H](C)[C@@H](OC)CN(C)C2=O	-6.0
CO[C@H]1CN(C)C(=O)c2cc(NS(=O)(=O)CC(F)(F)F)ccc2OC[C@@H](C)NC[C@H]1C	-1.2
CC1(C)Cc2nc(-c3ccccc3)nc(SCC(=O)Nc3ccc(Br)cc3)c2CO1	-1.0
C[C@H](CO)N1C[C@H](C)[C@H](CN(C)Cc2ccc(-c3ccccc3)cc2)Oc2ccc(NS(=O)(=O)c3cccs3)cc2C1=O	25.3
COc1ccc(C2Oc3c(OC)cc(/C=C/COC4OC(CO)C(O)C(O)C4O)cc3C2CO)cc1OC (configuration not stated)	-6.6
CC(=O)c1c(C)oc2ccc(N(C(=O)c3ccncc3)S(=O)(=O)c3ccc(F)cc3C)cc12	12.5
CCOc1ccccc1C(=O)Nc1ccc(S(=O)(=O)Nc2nc(C)cc(C)n2)cc1	-4.3
C[C@@H]1O[C@@H](O[C@H]2[C@H](Oc3cc(O)c4c(c3)O[C@H](c3ccc(O)c(O)c3)CC4=O)O[C@H](CO)[C@@H](O)[C@@H]2O)[C@H](O)[C@H](O)[C@H]1O	4.2
O=C1c2c(O)cc(O)cc2OC(c2ccc(O)cc2)C1C1C(=O)c2c(O)cc(O)cc2OC1c1ccc(O)cc1 (configuration not stated)	-7.0
Cc1ccc(S(=O)(=O)Nc2ccc3c(c2)C(=O)N([C@H](C)CO)C[C@@H](C)[C@@H](CN(C)Cc2ccncc2)O3)cc1	13.4
O=C(O)Cc1cccc(OCCCN(Cc2cccc(C(F)(F)F)c2Cl)CC(c2ccccc2)c2ccccc2)c1	84.6*
N#Cc1ccccc1OCCCCSc1ncccn1	12.1
Oc1ccc([C@@H]2Oc3cc(O)cc(O)c3C[C@@H]2O)cc1	89.3*
C[C@H]1CN([C@@H](C)CO)C(=O)c2cc(N(C)C)ccc2O[C@@H]1CN(C)Cc1ccc(C(F)(F)F)cc1	6.7
CC(=O)N(C)C[C@H]1Oc2cc(C#CC3CCCCC3)ccc2S(=O)(=O)N([C@H](C)CO)C[C@H]1C	-41.1
CCCCCCCC/C=C/CCCCCCCC(=O)NCCO	-16.3
C[C@H]1CN([C@@H](C)CO)C(=O)c2cc(NC(=O)Nc3cccc4ccccc34)ccc2O[C@H]1CN(C)Cc1ccc2c(c1)OCO2	-13.8
O=C(NO)c1cccc(C(=O)N/N=C/c2ccc(O)cc2O)c1	-3.1
C=CC(C)(O)CC/C=C(\C)C(=O)OCC1CCC2C(C(=O)O)=COC(OC3OC(CO)C(O)C(O)C3O)C12 (configuration not stated)	0.0
Cc1cc(C)c(C#N)c(SCC(=O)Nc2sc3c(c2C#N)CCC3)n1	5.9
CCCc1cn(CC[C@@H]2CC[C@@H](NC(=O)Nc3ccccc3F)[C@@H](CO)O2)nn1	-2.7
SMILES	PRC2 inh
Cc1cc(CSc2cc(C)c(Cl)cc2C)no1	56.2*
O=C(NCSCc1cccc(C(F)(F)F)c1)Nc1ccc(F)c(Cl)c1	56.2*
COC(=O)C1=CO[C@@H](O[C@@H]2O[C@H](CO)[C@@H](O)[C@H](O)[C@H]2O)[C@@H]2[C@@H](C)[C@@H](O)[C@@H](OC(=O)/C=C/c3ccc(O)c(O)c3)[C@H]12	11.0
COCc1cn(CC[C@@H]2CC[C@@H](NC(=O)Nc3ccc(F)cc3)[C@H](CO)O2)nn1	1.1
COc1ccc(CN(C)C[C@H]2Oc3ccc(NC(=O)Cc4ccccc4)cc3C(=O)N([C@H](C)CO)C[C@@H]2C)cc1	-1.9
O=C(O)C[C@@H]1C[C@H]2c3cc(NC(=O)C4CCOCC4)ccc3O[C@H]2[C@H](CO)O1	1.8
CC(=O)N[C@@H]1CC[C@H](CCNC(=O)C2CCCC2)O[C@@H]1CO	-18.8
CC(C(=O)Nc1cccc(C(F)(F)F)c1)N(c1ccc(Cl)cc1)S(C)(=O)=O (configuration not stated)	-5.3
C[C@H](CO)N1C[C@H](C)[C@@H](CN(C)Cc2ccc(-c3ccccc3)cc2)Oc2ccc(NS(=O)(=O)c3cccs3)cc2C1=O	37.9
O=C(NO)c1cccc(C(=O)N/N=C/c2cccc(O)c2O)c1	78.5*
CCOc1cccc(NC(=O)C2CC(=O)N(/N=C(\C)c3ccc(Br)s3)C(=N)S2)c1 (configuration not stated)	91.7*
COc1cc(OC)c2c(c1O)OC(c1ccccc1)CC2=O (configuration not stated)	72.4*
c1cnc(SCCCCOc2ccc3c(c2)CCC3)nc1	54.3*
Cc1cc(=O)oc2c(O)c(O)ccc12	-3.3
Cc1cc(C)nc(NS(=O)(=O)c2ccc(N)cc2)n1	8.2
C[C@@H]1O[C@@H](O[C@@H]2CC[C@@]3(C)C(CC[C@]4(C)C3CC=C3[C@@H]5CC(C)(C)CC[C@]5(C(=O)O[C@@H]5O[C@H](CO)[C@@H](O)[C@H](O)[C@H]5O)CC[C@]34C)[C@]2(C)CO)[C@H](O)[C@H](O[C@@H]2OC[C@@H](O)[C@H](O)[C@H]2O)[C@H]1O (some centres not stated)	-4.8
C[C@@H]1CC[C@]2(C(=O)O)CC[C@]3(C)C(=CCC4[C@@]5(C)CC[C@@H](O)[C@](C)(C(=O)O)C5CC[C@]43C)C2[C@H]1C (some centres not stated)	-13.1
COc1nccc(-c2c(-c3ccc(F)cc3)ncn2C2CCC(O)CC2)n1 (configuration not stated)	-16.3
CCCNC(=O)N(C)C[C@H]1Oc2cc(C#Cc3ccccn3)ccc2S(=O)(=O)N([C@H](C)CO)C[C@@H]1C	8.9
COc1ccc(C)cc1NC(=O)CN(c1cc(Cl)ccc1OC)S(C)(=O)=O	-12.5
O=C(CCCCCC(=O)N/N=C/c1ccc(O)cc1O)NO	5.3
Cc1ccc(-c2cc3ccccn3c2C(=O)CSc2nnc(C)s2)cc1	52.8*
CCC(=O)N(C)C[C@H]1Oc2cc(C#CC3CCCCC3)ccc2S(=O)(=O)N([C@@H](C)CO)C[C@@H]1C	6.0
C[C@H]1CN([C@@H](C)CO)S(=O)(=O)c2ccc(-c3ccncc3)cc2O[C@@H]1CN(C)S(=O)(=O)c1ccccc1F	-12.5
CO[C@@H]1CC[C@@H]2CCN(C)C(=O)[C@H](C)[C@H](OC)CN(C)C(=O)c3cc(C#N)ccc3OC[C@H]1O2	18.2
